Source: PubChem BioAssay (several laboratories)
Rows were chosen to be rich in hits. Some 3.1% of all compounds tested hit in one or more screens of this group.
MEKK2 WT-MEK5: raises or lowers MEK5 binding to wildtype human MEKK2 PB1 domain; Q9Y2U5; bead flow cytometry, Alexa488-MEK5 binding to MEKK2 WT; actives lie on both sides; binding response (% of control), % at 10 µM; hit rate 1.1% among 290,000; AID 1531; in the data active means binding response below about 67% or above about 130%
UBC13 polyUb: human UBC13 polyubiquitination inhibition. UBC13 polyubiquitin chain formation, TR-FRET. P61088. inhibition, % at 20 µM. hit rate 0.47% among 330,000; in the data active means inhibition above about 45%, passing the limit was not always enough
PREPL inhibitor: human PREPL enzyme inhibition. hit rate 0.68% among 320,000. inhibition, % at 5.96 µM. recombinant PREPL, fluorescence polarization activity-based probe. Q4J6C6;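 further: 0% = enzyme with DMSO and 100% = wells lacking enzyme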
Target sequence (Q4J6C6 whole entry, looked up): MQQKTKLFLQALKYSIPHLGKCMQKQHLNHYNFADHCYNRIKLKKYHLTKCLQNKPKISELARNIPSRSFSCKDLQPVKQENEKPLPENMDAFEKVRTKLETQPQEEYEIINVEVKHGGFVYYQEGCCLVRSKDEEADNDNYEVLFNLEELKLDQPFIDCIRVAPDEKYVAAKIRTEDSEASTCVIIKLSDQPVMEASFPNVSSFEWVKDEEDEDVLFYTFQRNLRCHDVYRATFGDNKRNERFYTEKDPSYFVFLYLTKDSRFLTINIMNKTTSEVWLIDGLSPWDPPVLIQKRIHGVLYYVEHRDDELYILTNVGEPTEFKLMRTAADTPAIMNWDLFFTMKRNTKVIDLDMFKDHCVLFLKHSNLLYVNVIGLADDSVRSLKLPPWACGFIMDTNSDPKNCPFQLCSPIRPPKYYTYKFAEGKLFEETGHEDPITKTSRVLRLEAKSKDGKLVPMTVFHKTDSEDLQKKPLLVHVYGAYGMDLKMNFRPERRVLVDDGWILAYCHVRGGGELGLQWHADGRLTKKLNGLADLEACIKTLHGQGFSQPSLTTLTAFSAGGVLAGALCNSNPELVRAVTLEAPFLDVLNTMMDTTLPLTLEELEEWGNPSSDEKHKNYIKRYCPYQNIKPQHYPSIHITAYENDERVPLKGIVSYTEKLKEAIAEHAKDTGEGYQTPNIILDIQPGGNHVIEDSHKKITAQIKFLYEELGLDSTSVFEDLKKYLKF
MEKK3 PB1 HTS: raises or lowers MEK5 binding to the human MEKK3 PB1 domain | Q99759 | hit rate 1.4% among 290,000 | binding response (% of control), % at 10 µM | bead-based flow cytometry, Alexa488-MEK5 binding to MEKK3; actives lie on both sides; 0 = blocked by unlabeled MEK5, 100 = vehicle | AID 1529;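 active means binding response more than 3 SD above or below the average of its plate-row segment, actives on both sides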;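 further: Alexa488 bead fluorescence after subtracting the streptavidin-only scavenger bead signal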
ATG4B inhibitor: blocks human ATG4B protease cleavage of LC3 substrate; hit rate 0.51% among 340,000; ATG4B cleavage of LC3-PLA2, NBD-HPC fluorescence, 1 h; Q9Y4P1; inhibition, % at 8.33 µM; in the data active means inhibition above about 40%
MEKK2mut PB1 HTS: signal of MEK5 binding to mutant human MEKK2 PB1 domain. percent response, % at 10 µM. bead flow cytometry, Alexa488-MEK5 binding to MEKK2 mutant. hit rate 0.35% among 290,000; in the data active means percent response above about 24%, passing the limit was not always enough
PREPL inh cf: human PREPL inhibition, confirmation; shares compounds with PREPL inhibitor; hit rate 67% among 2,000; inhibition, % at 5.96 µM; recombinant PREPL, fluorescence polarization activity probe;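 further: 0% = protein with DMSO and 100% = wells lacking protein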
* = called active by the depositor; . = no result given; [ ] = dose if it differs, or a comment. Unless noted, no stated cut-off is given here; in the data, active means inhibition above about 43%; inactive means the rest.

SMILES	MEKK2 WT-MEK5	UBC13 polyUb	PREPL inhibitor	MEKK3 PB1 HTS	ATG4B inhibitor	MEKK2mut PB1 HTS	PREPL inh cf
Cn1c(=O)c2nc(SCc3ccccc3)n(C)c2n(C)c1=O	.	.	.	.	0	.	.
COc1ccc(CSc2ccc(-c3nc4ccccn4c3NCc3ccccc3)cc2OC)cc1	.	4	49*	.	4	.	41
COc1ccc(-n2c(CCc3ccccc3)nnc2SCC(=O)c2ccc(Cl)cc2)cc1	111	12	-16	100	13	8	.
O=C(Cc1ccccc1)Nc1ccc(N2CCCC2)cc1	99	7	60*	101	-1	2	15
Cc1ccccc1C1CC(c2ccc(F)cc2)Nc2nc(N)nn21 (stereo not given)	103	3	44*	105	7	3	41
CN1C(c2ccccc2)=NO[C@]1(C)c1ccccc1	.	1	2	.	-4	.	.
COc1ccc(N2CCN(c3oc(-c4ccco4)nc3C#N)CC2)cc1	98	6	44*	96	-8	2	35
Cc1sc2ncnc(NC3CCN(Cc4ccccc4)CC3)c2c1C	89	3	10	91	9	-5	.
COc1cc(C2NCCc3c2[nH]c2ccccc32)ccc1OC(C)C (stereo not given)	91	15	44*	87	.	-13	41
CC(C)Cn1cc(C(=O)N2CCN(c3ccccn3)CC2)c2c3ccccc3n(C)c2c1=O	103	19	51*	107	-8	6	43
Cc1ccc(-c2cc(-c3ccc4c(c3)OCO4)c(C#N)c(N)n2)o1	105	5	12	98	-11	1	.
ClCCn1cnc2c(SCc3ccccc3)ncnc21	.	.	.	.	-7	.	.
C=CCn1c(SCc2ccccc2Cl)nnc1-c1sc2nc(C)cc(C)c2c1N	96	3	47*	100	-1	-3	42
CCN1CCc2c(C#N)c(N3CCOCC3)nc(NCc3ccccc3)c2C1	.	.	.	.	-2	.	.
O=C(NCCc1ccccc1)c1ccc2nc(-c3ccco3)c(-c3ccco3)nc2c1	69	-43	74*	94	18	-7	74*
CC(C)CNC(=O)c1cc([N+](=O)[O-])ccc1N1CCOCC1	95	-3	0	101	0	1	.
COc1ccc(C2CC(c3cccc(Cl)c3)n3nc(N)nc3N2)cc1 (stereo not given)	106	8	55*	104	2	10	57*
CC(C)(CNC(=O)c1cc([N+](=O)[O-])ccc1N1CCC(Cc2ccccc2)CC1)N1CCOCC1	.	3	45*	.	-7	.	35
Brc1cccc(CN2CCN(c3ncccn3)CC2)c1	107	-8	.	103	-1	4	.
COc1ccccc1NC(=O)Nc1nc(CC(=O)Nc2ccc(N(C)C)cc2)cs1	.	4	47*	.	-11	.	43*
CCC(CO)Oc1cc(NCc2ccccc2Cl)c2ncn(C(C)C)c2c1 (stereo not given)	.	4	60*	.	-2	.	30
O=C1CC(=C(c2ccccc2)c2ccccc2)C(=O)N1CCCN1CCN(c2cccc(Cl)c2)CC1	120	2	18	112	1	19	.
Cc1ccc(C(=O)NC(=S)Nc2ccc(N3CCN(C(=O)c4ccco4)CC3)cc2)cc1	104	-6	48*	107	-4	5	37
O=C(COc1ccc(Cl)cc1)Nc1ccc(N2CCN(C(=O)c3ccco3)CC2)cc1	106	2	49*	108	-9	5	48*
Cc1ccc(C2(C)NC(=O)N(CC(=O)Nc3ccc4[nH]c(=O)[nH]c4c3)C2=O)cc1 (stereo not given)	70	0	46*	84	-7	-25	37
SMILES	MEKK2 WT-MEK5	UBC13 polyUb	PREPL inhibitor	MEKK3 PB1 HTS	ATG4B inhibitor	MEKK2mut PB1 HTS	PREPL inh cf
Cc1ccc2nc(-c3ccc(NC(=S)NCCC(C)C)cc3)sc2c1	92	-9	-5	92	1	-2	.
CCOC(=O)c1cccc(NC2c3ccccc3C(=O)N2Cc2ccco2)c1 (stereo not given)	99	11	15	100	0	11	.
CN1CCN(c2ccc(NC(=O)COc3cccc4ccccc34)cc2)CC1	109	13	55*	101	-3	-1	57*
CCCCCCc1cc2cc(-c3nnc(-c4ccccc4OC)o3)c(=O)oc2cc1O	80	-29	11	94	-7	-7	.
COc1ccc(C)cc1Nc1n[n+](-c2ccccc2)c(-c2ccc(C(=O)O)cc2)s1	101	-22	-5	101	5	-6	.
CN1CCN(c2ccc(NC(=S)NC(=O)/C=C/c3ccco3)cc2)CC1	111	-13	18	98	-5	8	.
N#Cc1c(N)nc2c3c(sc(=N)c2c1N)NC(=O)CC3c1ccccc1 (stereo not given)	84	5	50*	91	-18	-3	40
C=CCn1c(N)c(-c2nc3ccccc3n2C)sc1=S	95	19	44*	94	-5	0	36
O=C(NCC1CCCN1S(=O)(=O)c1ccccc1)C(=O)NC1CC1 (stereo not given)	.	-1	0	.	-1	.	.
C/C(=N\Nc1ccc([N+](=O)[O-])cc1)c1cccc(N)c1	.	-67	55*	.	-1	.	46*
CCN(CC)c1nc2c3c(nc4c(c3c1C#N)CC(=O)N4c1ccc(Cl)cc1)NC(C)=N2	83	-62	66*	102	3	-1	65*
O=C(CN1CCC(C(=O)c2ccc3c(c2)OCCO3)CC1)NCc1ccc(F)cc1	103	7	13	99	-6	5	.
COc1ccc(C(=O)NNC(=S)NC(=O)c2ccc(F)cc2)cc1Br	.	-20	19	.	1	.	.
CCC(CO)Oc1cc(NCc2ccccc2C(F)(F)F)c2ncn(C(C)C)c2c1 (stereo not given)	.	7	48*	.	24	.	20
CCOC(=O)C1(CC2CCCCO2)CCN(S(=O)(=O)c2cccc(F)c2)CC1 (stereo not given)	99	-9	7	99	17	-1	.
COc1ccc(C(=O)c2c[nH]cc2-c2ccccc2)cc1	103	1	-6	105	-9	3	.
C=CC[n+]1c(/C=C2\C=Cc3cc(C)ccc3N2CC)ccc2ccccc21	98	-145	46*	100	9	6	60*
Cc1ccc(S(=O)(=O)N2CCOCC2)cc1NC(=O)CSc1nc2ccccc2c(=O)n1Cc1ccccc1	92	-3	-9	89	-4	-4	.
O=C(NCCc1ccccc1)c1ccc2c(c1)S(=O)(=O)c1cc(Cl)ccc1C2=O	.	-19	56*	.	-5	.	20
